According to the supplement of paper PMC12645437, “Orthogonal IMiD-Degron Pairs Induce Selective Protein Degradation in Cells” (ACS Chemical Biology, 2025):
Over roughly 8,300 sequences, “log2 fold change of degron read counts, EGFP-low vs EGFP+ sorted cells (limma voom), compound-induced degradation” has its median near -1.1; the highest 2% begin near 3.2. What follows is part of a selection rich in the highest values, with near analogues and random picks from the rest.

T1: CRBN, Q96SW2
T1 chain: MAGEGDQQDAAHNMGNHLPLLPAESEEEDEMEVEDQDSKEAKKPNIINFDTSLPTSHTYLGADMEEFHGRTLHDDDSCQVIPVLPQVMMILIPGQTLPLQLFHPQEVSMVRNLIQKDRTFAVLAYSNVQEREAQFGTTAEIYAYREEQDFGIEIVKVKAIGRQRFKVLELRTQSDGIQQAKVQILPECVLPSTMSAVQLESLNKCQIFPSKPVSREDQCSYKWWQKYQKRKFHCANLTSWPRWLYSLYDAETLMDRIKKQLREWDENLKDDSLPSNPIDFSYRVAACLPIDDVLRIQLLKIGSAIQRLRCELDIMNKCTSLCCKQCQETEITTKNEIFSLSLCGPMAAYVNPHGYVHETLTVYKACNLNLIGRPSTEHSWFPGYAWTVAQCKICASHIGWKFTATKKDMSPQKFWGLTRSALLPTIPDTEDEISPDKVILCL


Molecular target: T1, CRBN, Q96SW2
Experiment: log2 fold change of degron read counts, EGFP-low vs EGFP+ sorted cells (limma voom), compound-induced degradation; higher = more compound-induced degradation of the degron-EGFP fusion; degrons are variants of IKZF1/3 zinc finger 2; compound dose not given here
Conditions: Jurkat, 18 h
[1] = compound: compound 19 (5-tert-butyl-thalidomide)
[2] = compound: compound 22 (5-morpholino-thalidomide)
[3] = compound: compound 33 (diphenyl IMiD analogue)
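Further: pooled lentiviral library of zinc finger degron-EGFP fusions in mCherry-positive Jurkat cells, FACS-sorted after compound exposure, with degron abundance counted by next-generation sequencing.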

Sequence | log2 fold change of degron read counts [1] | log2 fold change of degron read counts [2] | log2 fold change of degron read counts [3] | log2 fold change of degron read counts (compound: thalidomide)
FWCEICGHWFTQKGNLLRHIKL [46F_47W_49E_50I_52G_53H_54W_55F_67L_, Q9UKT9] | -1.25 | -1.77 | -1.42 | -1.28
FVCEICGAWFTQKGNLLRHIKL [46F_47V_49E_50I_52G_53A_54W_55F_67L_, Q9UKT9] | -1.2 | -0.828 | 0.741 | 0.583
FSCNICGASFTQKGNLLRHIKL [46F_47S_49N_50I_52G_53A_54S_55F_67L_, Q9UKT9] | 1.66 | 1.77 | 1.15 | 0.544
FCCPQCGAMFTQKGNLLRHIKL [46F_47C_49P_50Q_52G_53A_54M_55F_67L_, Q9UKT9] | -1.18 | -1.69 | 0.335 | -0.935
LYCNQCGFVCTQKGNLLRHIKL [46L_47Y_49N_50Q_52G_53F_54V_55C_67L_, Q9UKT9] | -0.977 | -0.96 | -1.36 | -1.76
FHCNQCGAVFTQKGNLLRHIKL [46F_47H_49N_50Q_52G_53A_54V_55F_67L_, Q9UKT9] | -1.89 | -2.19 | -1.71 | -2
FDCNVCGATFTQKGNLLRHIKL [46F_47D_49N_50V_52G_53A_54T_55F_67L_, Q9UKT9] | -1.91 | -2.32 | -1.24 | -1.1
FECPICGHYFTQKGNLLRHIKL [46F_47E_49P_50I_52G_53H_54Y_55F_67L_, Q9UKT9] | -2.41 | -2.69 | -1.81 | -1.2
FECDVCGAWFTQKGNLLRHIKL [46F_47E_49D_50V_52G_53A_54W_55F_67L_, Q9UKT9] | -3.45 | -3.71 | -2.2 | -2.52
FRCNICGAAFTQKGNLLRHIKL [46F_47R_49N_50I_52G_53A_54A_55F_67L_, Q9UKT9] | 1.09 | 1.5 | 1.96 | 1.32
FYCNICGAAFTQKGNLLRHIKL [46F_47Y_49N_50I_52G_53A_54A_55F_67L_, Q9UKT9] | 2.66 | 2.97 | 1.81 | -0.259
FACNICGAAFTQKGNLLRHIKL [46F_47A_49N_50I_52G_53A_54A_55F_67L_, Q9UKT9] | 2.77 | 2.64 | 0.592 | 0.334
FECNICGAAFTQKGNLLRHIKL [46F_47E_49N_50I_52G_53A_54A_55F_67L_, Q9UKT9] | 0.374 | -0.891 | 1.05 | 2.1
FQCNICGAAFTQKGNLLRHIKL [46F_47Q_49N_50I_52G_53A_54A_55F_67L_, Q9UKT9] | 1.01 | 2.28 | 1.53 | 3.39
FWCNICGAAFTQKGNLLRHIKL [46F_47W_49N_50I_52G_53A_54A_55F_67L_, Q9UKT9] | 2.29 | 3.32 | 1.66 | 0.348
FCCEQCGANFTQKGNLLRHIKL [46F_47C_49E_50Q_52G_53A_54N_55F_67L_, Q9UKT9] | -1.5 | -1.89 | -0.599 | -1.3
FHCPICGHPFTQKGNLLRHIKL [46F_47H_49P_50I_52G_53H_54P_55F_67L_, Q9UKT9] | 0.356 | -0.486 | 1.11 | -0.0778
LFCEICGFMCTQKGNLLRHIKL [46L_47F_49E_50I_52G_53F_54M_55C_67L_, Q9UKT9] | 3.2 | 3.12 | 1.56 | 1.17
